Source: PubChem BioAssay (NCI)
This is part of a sample that, as a whole, favours compounds with a hit. Of some 79,000 tested, about 15% had one in any assay. Values without a mark were called inactive. Active and inactive are the calls of the source. Rule as the data show it: active = growth inhibition above about 70%; inactive = the rest.

Tests used:
[1] = NCI Yeast Anticancer Drug Screen. Data for the rad50 strain (AID 155);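 also: 0% = growth of vehicle-only cultures of the same strain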; details: S. cerevisiae rad50 strain growth inhibition; at 50.0 µM; active compounds read high
In short: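 Growth of the mutant yeast was measured after compound exposure and referenced to vehicle-treated cultures.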

[2] = NCI Yeast Anticancer Drug Screen. Data for the mec2-1 strain (AID 157); details: S. cerevisiae mec2-1 strain, at 50.0 µM, active compounds read high
In short: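 Growth inhibition is read against vehicle-treated controls after compound exposure of the mec2-1 yeast strain, which is defective in DNA damage repair or cell cycle control.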

[3] = NCI Yeast Anticancer Drug Screen. Data for the cln2 rad14 strain (AID 165);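 also: 0% = growth equal to vehicle treated cultures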; details: S. cerevisiae cln2 rad14 strain, at 50.0 µM, active compounds read high
In short: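 Growth inhibition, relative to vehicle-treated controls, is the read-out. The test organism is a yeast strain with defined genetic alterations, cln2 rad14.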

[4] = NCI Yeast Anticancer Drug Screen. Data for the bub3 strain (AID 167); details: S. cerevisiae bub3 mutant strain, at 50.0 µM, active compounds read high
In short: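 Whole-cell yeast assay. The mutant strain was incubated with compounds, and growth inhibition was determined by comparison with vehicle-treated cells.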

[5] = NCI Yeast Anticancer Drug Screen. Data for the mlh1 rad18 strain (AID 175); details: S. cerevisiae mlh1 rad18 strain growth inhibition; at 50.0 µM; active compounds read high
In short: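 Cells of a genetically altered yeast strain, deficient in DNA damage repair, were treated with compound. Their growth was then compared with that of vehicle-treated cultures to give inhibition.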

[6] = NCI Yeast Anticancer Drug Screen. Data for the sgs1 mgt1 strain (AID 161);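 also: 0% = growth of cultures given vehicle only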; details: S. cerevisiae sgs1 mgt1 strain, at 50.0 µM, active compounds read high
In short: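 Percent growth inhibition was derived by comparing compound-exposed mutant yeast with vehicle-exposed cultures. The strain carries alterations in DNA damage repair.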

| SMILES | growth inhibition [1] | growth inhibition [2] [%] | growth inhibition [3] | growth inhibition [4] [%] | growth inhibition [5] | growth inhibition [6] [%] |
| --- | --- | --- | --- | --- | --- | --- |
| CNC(=O)NC1C(O)COC(OC)C1O (stereo not given) | -2.65% | 3.4 | -37.1% | -4.15 | 0.25% |  |
| O=C(CN1C(=O)c2cccc3c(Br)ccc(c23)C1=O)c1ccc(Cl)cc1 | -14.2% | -12.7 | 5% | 6.8 | 13.6% |  |
| CC1=Nc2c(ccc3c2C(=O)c2ccccc2C3=O)NC(c2ccncc2)C1 (stereo not given) | 31.1% | 5 | 17.6% | 0.35 | 12.4% |  |
| CC(c1ccccc1)C(C)(C)O (stereo not given) | 10.2% | -8.25 | 20.3% | -14.5 | -4.95% |  |
| CSc1nc(Cl)nc2[nH]ncc12 | 11.3% | -5.4 | -17.3% | 4.45 | 30.9% |  |
| COC(=O)c1ccc(/C=C(\c2ccc([N+](=O)[O-])o2)S(=O)(=O)c2ccc(NC(C)=O)cc2)o1 | 84.7% (active) | 66 | 71.7% (active) | 34.8 | 88.5% (active) |  |
| N#CC1=C2CCCC(C#N)=C2CCC1 | 0.95% | -1 | -40.1% | -21.3 | -13.8% |  |
| O=C1Cc2c(c3ccccc3c3ccccc23)C1 | 20.9% | 7.5 | -41% | 4 | 20.9% |  |
| COC(=O)/C(C#N)=C\n1c(=S)[nH]c2ccccc21 | -14.2% | 2.55 | 17.4% | -4.9 | -8.35% |  |
| COc1ccc(-c2c3c(nc4nc(SCC(=O)c5ccc(Br)cc5)nc(N)c24)CCCC3)cc1OC | 0.05% | -17.2 | -0.55% | -16.6 | 9.65% |  |
| Cn1c(=O)c2c(nc3n(C)c(=O)c4ccccc4n23)n(C)c1=O | 64.7% | 32.8 | 7.3% | 5.45 | 45.6% |  |
| O=C(Cl)/C=C/c1ccccc1 | 37.1% | 15.5 | -29.1% | 23.9 | 34.9% |  |
| O=C(O)c1ccc(/C=N/NC(=O)C(O)(c2ccccc2)c2ccccc2)cc1 | 8.3% | -21.9 | 11.7% | -10.4 | -9.65% |  |
| CC1=CC(C)(C)NC(=S)N1C1CCCCC1 | 9.75% | -6.85 | -5% | 6.55 | 14.6% |  |
| CC1=C/C(=N/NS(=O)(=O)c2ccc(C)cc2)CC(C)(C)C1 | 27.6% | -3.25 | -22.3% | 4.1 | 13.2% |  |
| N#Cc1c(Cl)cccc1N1CCSCC1 | 1.75% | -20.8 | 18.2% | -0.9 | 0.1% |  |
| CO[Si](C)(C)OC | -6.65% | -32 | 0.3% | -6.15 | -13.9% |  |
| Nc1ccc(N=Nc2c(S(=O)(=O)O)cc3cc(S(=O)(=O)O)cc(O)c3c2O)cc1 | -30.8% | -16.4 | -23.9% | 6.55 | 10.8% |  |
| Cc1ccc(S(=O)(=O)Nc2ccc(C(=O)Cl)cc2)cc1 | 4.8% | 25.4 | 6.9% | 27.4 | 11.8% |  |
| CC1=CC2OC3C(OC(=O)c4ccccc4)C(OC(=O)c4ccccc4)C(C)(C2(COC(=O)c2ccccc2)CC1)C31CO1 (stereo not given) | 6.3% | -3.1 | 7.8% | 4.85 | 17.7% |  |
| CN(C)c1ccc(N=Nc2ccc3nc[nH]c3c2)cc1 | -3.15% | 6.65 | -6.1% | -3.3 | 26.5% |  |
| CCOC(=O)CC(C(=O)OCC)C(C(=O)OCC)C(=O)OCC (stereo not given) | 41.9% | -4.1 | 3.4% | 29.8 | 13.6% |  |
| Cc1ccccc1NCC(C)O (stereo not given) | -3.05% | 6.15 | -84.5% | -20.4 | -32% |  |

| SMILES | growth inhibition [1] | growth inhibition [2] [%] | growth inhibition [3] | growth inhibition [4] [%] | growth inhibition [5] | growth inhibition [6] [%] |
| --- | --- | --- | --- | --- | --- | --- |
| O=C(Nc1ccccc1)c1cc([N+](=O)[O-])cc([N+](=O)[O-])c1 | 9.25% | 16.4 | -24.6% | 9.55 | 0.05% |  |
| CCOC12CC(OC(=O)N1)C(C)C1OC1(C)C(OC(=O)C(C)N(C)C(C)=O)CC(=O)N(C)c1cc(cc(OC)c1Cl)C/C(C)=C/C=CC2OC (stereo not given) | -21.1% | -29.6 | -0.4% | -20.4 | -5.25% |  |
| O=C(O)CSc1ncccc1[N+](=O)[O-] | 8.85% | -0.65 | 12.9% | -32.6 | 4.35% |  |
| COc1ccc2c(CCn3ccccc3=O)cccc2c1 | -13.3% | -8.5 | -13.9% | 44.9 | -11.2% |  |
| CC(=O)c1ccc(OC(=O)Nc2ccc(Cl)cc2)cc1 | 4.8% | 10.1 | -2.3% | 29.6 | 12.9% |  |
| CC(CCl)CC#N (stereo not given) | -5.6% | -19.1 | 13.1% | -10 | -1.1% |  |
| CCCCCCCCCCCCCCCCOCC(COP(=O)(O)OCC1OC(n2cc(CC)c(=O)[nH]c2=O)CC1O)OC(=O)CCCCCCCCCCCCCCC (stereo not given) | -0.45% | -5.55 | 3.15% | -15.1 | -65% |  |
| CCC(CC)C(=O)OCCOc1ccccc1 | 0.9% | -0.25 | -20.2% | 19.4 | -1.8% |  |
| CC(=O)/C=C1/NC(C(=O)c2ccccc2)=CNC1c1ccccc1 (stereo not given) | 4.95% | 3.75 | -14.5% | 9.95 | 18.8% |  |
| CC1SCC(=O)N1c1nncs1 (stereo not given) | -3.05% | -0.75 | -46.2% | -2.1 | -46.6% |  |
| COc1cc2c(cc1OC)C(c1ccccc1CCCCl)=NCC2 | 6.4% | -4 | 10.8% | -27.5 | -44.7% |  |
| COC(=O)/C(=N\NC(C)(C)C)C(C(=O)C(=O)Nc1cc(C)ccc1C)c1nc2ccccc2[nH]c1=O (stereo not given) | -18.8% |  | 18.8% | -7.95 | -17.8% | -1.5 |
| COc1ccc(CN)cc1 | -0.7% |  | 2.75% | 6.85 | -2.6% | -15.2 |
| C=CCOC(=O)Nc1ccc(S(=O)(=O)N(CCC)CCC)cc1 | -13.3% |  | -23.4% | -14.7 | -17.2% | 32 |
| C/C(=N/Nc1ccc([N+](=O)[O-])cc1[N+](=O)[O-])c1ccc(Sc2ccc(/C(C)=N/Nc3ccc([N+](=O)[O-])cc3[N+](=O)[O-])cc2)cc1 | -13.2% |  | -19.4% | -14.9 | -23.4% | -10.3 |
| CC(C)CCOC(=O)c1ccccc1OC(=O)Nc1ccc(Cl)cc1[N+](=O)[O-] | -18.9% |  | -41.4% | 0.05 | -11.3% | -20.4 |
| CC1(n2nc(-c3ccccc3)n(-c3ccccc3)c2=O)CSC1 | -8.4% |  | -15.9% | -15.8 | -7.1% | -31.1 |
| CN(C)c1ccc(N=Nc2ccc(S(=O)(=O)O)cc2)cc1.CN(C)c1ccc(N=Nc2ccc(S(=O)(=O)O)cc2)cc1.[NH-]C1CCCCC1[NH-].[Pt+2] | 24.2% |  | -9.15% | 15.6 | 3.55% | 10.3 |
| C=COC(=O)C=C | -3.1% |  | -0.2% | 13.9 | -9.15% | -3.2 |
| CC(C)C(O)(C(=O)OCC1=CC[N+]2(C)CCC(O)C12)C(C)O (stereo not given) | 27.6% |  | -21.4% | -3.2 | 1.95% | 11.4 |
| Cc1cc(=O)c2cc(Cc3ccc(N)cc3)ccc2[nH]1 | 8.35% |  | 3.05% | -3.45 | 0.65% | -8 |
| CCN(CC)Cc1ccccc1CO | 3.05% |  | 9.75% | 9.6 | 0.5% | 2.2 |
| CN(C)CCCSc1nc2ccccc2[nH]1 | -7.85% |  | 0.75% | 7.1 | -6.6% | -20.6 |
